# Reference: PubChem BioAssay (NCI)
# This is part of a sample that, as a whole, favours compounds with a hit. Of some 79,000 tested, about 15% had one in any assay. The source made the active and inactive calls. Rule as the data show it: active = growth inhibition above about 70%; inactive = the rest.
# Assay: NCI Yeast Anticancer Drug Screen. Data for the sgs1 mgt1 strain (AID 161);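 also: 0% = growth of cultures given vehicle only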
# Details: S. cerevisiae sgs1 mgt1 strain, at 50.0 µM, stronger effect = higher value
# Protocol: Growth inhibition of yeast strains with defined genetic alterations is measured as a screen for potential anti-cancer activity. Selected strains with alterations in DNA damage repair or cell cycle control were exposed to compounds and growth inhibition was measured relative to vehicle treated controls. The strain used in this assay is sgs1 mgt1
row,SMILES,growth inhibition
1,O=S1c2ccccc2S(=O)c2ccccc21 (stereo not given),1.4% (inactive)
2,Cc1nn(-c2ccccc2)nc1C(=O)Nc1ccc2[nH]ncc2c1,-8.95% (inactive)
3,N#CC1=C(N)NC(=O)C(C(N)=O)C1c1ccccc1Cl (stereo not given),-12.1% (inactive)
4,N#CC(O)CCOCc1ccccc1 (stereo not given),-5.45% (inactive)
5,CC(=O)OCC(=O)[C@@]1(O)CC[C@H]2[C@@H]3C[C@H](C)C4=CC(=O)C=C[C@]4(C)[C@@]3(Br)[C@@H](O)C[C@@]21C,38.3% (inactive)
6,COc1ccccc1CNCCCCCNCCCCCCCCCCNCCCCCNCc1ccccc1OC,-27.9% (inactive)
7,Clc1ccccc1N=Cc1ccc(C=Nc2ccccc2Cl)cc1,34% (inactive)
8,CCN1C(=O)Nc2ccc(Cl)cc2C1(O)c1ccccc1 (stereo not given),1.55% (inactive)
9,N#CCCN1CCCC1=O,-12.5% (inactive)
10,CCCCCCc1cc2cc(C(=O)Nc3nc(C45CC6CC(CC(C6)C4)C5)cs3)c(=O)oc2cc1O,-1.15% (inactive)
11,Cc1nc2ccc(Cl)cc2c2c1CCS2,-2.8% (inactive)
12,O=[N+]([O-])c1ccccc1Sc1ccc2c3c(cccc13)CN(CCCO)C2,47.6% (inactive)
13,O=C(O)C(CO)(c1ccccc1)c1ccccc1,-8.25% (inactive)
14,CCN(CC)C(=O)COc1ccc(Cl)c(C)c1,6.4% (inactive)
15,COC(=O)C(C)(NC(=O)C(CC(=O)OC(C)(C)C)NC(=O)OC(C)(C)C)c1ccccc1 (stereo not given),46.5% (inactive)
16,COC(=O)c1cc(C)nc(Cl)c1C(=O)O,-2.2% (inactive)
17,CCCCn1c2c(c3ccccc3c1=O)C(=O)c1ccccc1-2,-4.8% (inactive)
18,Oc1c(Br)cc(Br)cc1/C=N/c1nc(-c2ccccc2)cs1,99% (active)
19,N#CC1CNC(=S)N=C1c1ccccc1 (stereo not given),17.9% (inactive)
20,Cc1ccnc2[nH]c(-c3cccc(Cl)c3)cc(=O)c12,-41% (inactive)

row,SMILES,growth inhibition
1,COC(=O)C1=C(NC(=O)Nc2ccc([N+](=O)[O-])cc2)OC(C)(C)C1c1ccc(Cl)cc1 (stereo not given),6.45% (inactive)
2,Nc1nnc(-c2ccc(Br)cc2)o1,-14.2% (inactive)
3,c1ccc2c(c1)c1ccccc1c1c3ccccc3c3ccccc3c21,-1.05% (inactive)
4,CNC(=S)NNC1=NCCCCN1,-16.1% (inactive)
5,Cc1ccc2ccccc2[n+]1CC(=O)c1ccc2c(c1)OCO2,-0.6% (inactive)
6,CN(CCS)C(=N)N,2.55% (inactive)
7,N=c1ccc2ccccc2n1O,-4.2% (inactive)
8,Cc1nc(N)[nH]c(=O)c1CCCN=Cc1ccccc1,2.8% (inactive)
9,NC(=O)C(CC(=O)O)NC(=O)c1ccccc1 (stereo not given),3.45% (inactive)
10,N#Cc1cc([N+](=O)[O-])ccc1NC(=O)C(=O)Nn1c(=S)[nH]c2ccccc2c1=O,-34.5% (inactive)
11,Cc1ccccc1/C=C/C(=O)O,-0.45% (inactive)
12,CC(O)C(=O)OCCOc1ccccc1 (stereo not given),-3.05% (inactive)
13,Cc1cc(Cl)c(C)c(C)c1O,-20.2% (inactive)
14,C=C1OC(c2ccccc2NC)=NC12CCCCC2,-9.9% (inactive)
15,CCCCCCn1cnc2c(=O)[nH]c(N)nc21,-17.2% (inactive)
16,Cc1ccc(Cl)cc1NC(=O)Nc1cccc(C(F)(F)F)c1,14.2% (inactive)
17,c1ccc2c(-c3ccncc3)c3ccccc3cc2c1,9.45% (inactive)
18,OC1c2ccccc2OC2(N3CCCC3)CCCCC12 (stereo not given),-13.2% (inactive)
19,CCCC1(C(=O)O)NC(=O)NC1=O (stereo not given),-14.7% (inactive)
20,O=c1[nH]cnc2c1ncn2CCc1ccc([N+](=O)[O-])cc1[N+](=O)[O-],9.4% (inactive)
